# From PubChem BioAssay (NCATS)
# Results filed as inconclusive are left out. Activity calls are given as the source filed them. Unless noted, calls follow the shape of the dose curve; as a rule, active = well fitted curve in the direction sought with a large enough effect; inconclusive = small, poorly fitted or top-dose-only effect, or another doubt; inactive = no such curve, though single readings can be large; an effect the other way counts as inactive or inconclusive.
# Tests used:
# [1] = Quantitative High-Throughput drug screen in 47 multiple myeloma cell lines against the NCATS MIPE library collection: PE2_PLB cell viability assay (AID 1919869); also: nearly all actives have a fitted effect of over 35% in size
# Outline: (§1)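 MIPE 4.0 approved/investigational drugs; 500 cells/well; 48 h 37 °C humidified 5% CO2; CTG luminescence readout; DMSO = 100%, media = 0% viability.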
# [2] = Quantitative High-Throughput drug screen in 47 multiple myeloma cell lines against the NCATS MIPE library collection: PCM6_Riken cell viability assay (AID 1919870); also: nearly all actives have a fitted effect of over 30% in size
# Outline: as §1
# [3] = Quantitative High-Throughput drug screen in 47 multiple myeloma cell lines against the NCATS MIPE library collection: OPM2_DSMZ cell viability assay (AID 1919872); also: nearly all actives have a fitted effect of over 30% in size
# Outline: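 Luminescent ATP measurement with CellTiter-Glo gives viability, scaled between DMSO-only wells (100%) and media-only wells (0%). Cells, 500 per well, faced library compounds for 48 hours at 37C.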
# [4] = Quantitative High-Throughput drug screen in 47 multiple myeloma cell lines against the NCATS MIPE library collection: KMS11_JCRBsus cell viability assay (AID 1919873); also: nearly all actives have a fitted effect of over 50% in size; also: potency is read from the fitted curve at half-maximal effect
# Outline: as §1
# [5] = Quantitative High-Throughput drug screen in 47 multiple myeloma cell lines against the NCATS MIPE library collection: KMS28BM_JCRB cell viability assay (AID 1919874); also: nearly all actives have a fitted effect of over 35% in size
# Outline: as §1
# [6] = qHTS for identification of novel therapeutic agents for treatment of microphthalmiaassociated transcription factor (MiT) renal cell carcinoma (RCC) (AID 1963991); settings: CellTiter-Glo, 48 h, stronger effect = lower value
# Outline: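 Curves over 11 concentrations were fitted to CellTiter-Glo luminescence, scaled between empty wells (0%) and DMSO (100%) viability. Cells were UOK109, UOK124 and UOK145 TFE3-fusion RCC lines at 500/well, exposed 48 hours at 37 C.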
# [7] = Quantitative High-Throughput drug screen in 47 multiple myeloma cell lines against the NCATS MIPE library collection: RPMI8226_ATCC cell viability assay (AID 1919871); also: nearly all actives have a fitted effect of over 30% in size; also: potency is read from the fitted curve at half-maximal effect
# Outline: as §1
# [8] = qHTS drug screen for cell cycle checkpoint inhibitors in PARPi-resistant BRCA-mutant ovarian cancer cell lines. (AID 1963452; calls by dose curve); settings: PEO1/OlaR viability, CellTiter-Glo luminescence, 96 h, stronger effect = lower value
# Outline: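 PEO1, PEO4 and PEO1/OlaR ovarian cancer cells, 600 per well, exposed 96 h at 37C to a dilution series. Viability read by CellTiter-Glo luminescence, normalized to DMSO and empty wells; activity summarized as Z-AUC.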
# [9] = target: Cytochrome P450 3A4 (Homo sapiens) (UniProt P08684); assay: qHTS for inhibitors of CYP3A4 against the NCATS DSHEA and TCM libraries (AID 1919971);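 also: % is scaled to controls: 0 for no effect and ±100 for the full control effect; inhibition lowers luminescence from luciferin made by CYP3A4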
# Outline: (§2)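 Luminescent P450-Glo format: compounds preincubated 15 min with enzyme and luciferin substrate, reaction run 30-45 min after NADPH regeneration solution. Intraplate controls: ketoconazole for CYP3A4 and CYP2C19, sulfaphenazole for CYP2C9.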
# [10] = target: Cytochrome P450 2C19 (Homo sapiens) (UniProt P33261); assay: qHTS for inhibitors of CYP2C19 against the NCATS DSHEA and TCM libraries (AID 1919974);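 also: luminescence from luciferin released by CYP2C19 oxidation of a pro-luciferin substrate; % is scaled to controls: 0 for no effect and ±100 for the full control effect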
# Outline: as §2
# [11] = KB-3-1 P-gp reporter qHTS against the NCATS DSHEA and TCM libraries (AID 1919975); also: 0% is about no effect
# Outline: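 Cell viability by CellTiter-Glo luminescence following ~72 h compound exposure (concentration-response). Uses parental, non-P-gp-overexpressing KB-3-1 line, 500 cells/well in DMEM/10% FBS, attached ~4 h before dosing.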
# [12] = Dual reporter qHTS for agonist of Pregnane X Receptor (hPXR) against the NCATS DSHEA and TCM libraries: Fluorescence readout (AID 1920058); also: 0% is about no effect
# Outline: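 hPXR-Luc HepG2 cells, 2000/well in charcoal-stripped serum, attached 5 h, dosed for ~24 h at 37 °C. Fluorescence read is CellTiter-Fluor viability (Ex/Em 405/540 nm); rifampicin positive, tetraoctyl ammonium bromide (92 µM) cytotoxicity controls.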
# [13] = target: Nuclear receptor subfamily 1 group I member 2 (Homo sapiens) (UniProt O75469); assay: Dual reporter qHTS for agonist of Pregnane X Receptor (hPXR) against the NCATS DSHEA and TCM libraries: Luminescence readout (AID 1920059); also: 0% is about no effect
# Outline: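 hPXR-LucHepG2 cells in phenol red-free DMEM with 5% charcoal-stripped FBS, 2000 cells/well, attached 5 h, then exposed 24 h at 37C to compounds; rifampicin as positive agonist control (2.8 nM–92 uM). Luciferase luminescence read.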
# [14] = target: Nuclear receptor subfamily 1 group I member 2 (Homo sapiens) (UniProt O75469); assay: Dual reporter qHTS for antagonist of Pregnane X Receptor (hPXR) against the NCATS DSHEA and TCM libraries: Luminescence Readout (AID 1920060);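 also: HepG2 cells carrying hPXR luciferase reporter stimulated with rifampicin at 2 µM; 0% is about no effect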
# Outline: (§3)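 In antagonist mode, 2 uM rifampicin was added to hPXR-Luc HepG2 cells alongside test substances, incubated 24 h at 37 C; luminescence gave reporter activity, and CellTiter-Fluor fluorescence (405/540 nm) gave viability.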
# [15] = Dual reporter qHTS for antagonist of Pregnane X Receptor (hPXR) against the NCATS DSHEA and TCM libraries: Fluorescence Readout (AID 1920061); also: 0% is about no effect
# Outline: as §3
# [16] = TFE3-RCC UOK109 viability, measured here: UOK109 Z-AUC
# [17] = TFE3-RCC viability, measured here: UOK124 Z-AUC
# [18] = TFE3-RCC viability, measured here: UOK145 Z-AUC
# [19] = measured here: PEO1 parental Z-AUC
# Chain of Nuclear receptor subfamily 1 group I member 2 (Homo sapiens) (O75469 whole entry, looked up): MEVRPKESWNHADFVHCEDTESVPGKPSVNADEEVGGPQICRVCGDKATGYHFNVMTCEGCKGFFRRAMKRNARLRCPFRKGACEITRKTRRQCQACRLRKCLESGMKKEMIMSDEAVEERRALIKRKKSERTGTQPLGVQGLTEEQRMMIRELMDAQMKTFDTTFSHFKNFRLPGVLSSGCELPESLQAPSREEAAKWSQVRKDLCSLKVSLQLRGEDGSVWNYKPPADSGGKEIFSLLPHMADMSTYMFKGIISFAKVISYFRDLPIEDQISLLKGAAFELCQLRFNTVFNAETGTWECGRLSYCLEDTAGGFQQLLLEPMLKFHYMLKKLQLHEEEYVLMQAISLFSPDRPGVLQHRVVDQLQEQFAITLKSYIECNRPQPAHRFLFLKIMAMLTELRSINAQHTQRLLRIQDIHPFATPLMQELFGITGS
# Chain of Cytochrome P450 2C19 (Homo sapiens) (P33261 whole entry, looked up): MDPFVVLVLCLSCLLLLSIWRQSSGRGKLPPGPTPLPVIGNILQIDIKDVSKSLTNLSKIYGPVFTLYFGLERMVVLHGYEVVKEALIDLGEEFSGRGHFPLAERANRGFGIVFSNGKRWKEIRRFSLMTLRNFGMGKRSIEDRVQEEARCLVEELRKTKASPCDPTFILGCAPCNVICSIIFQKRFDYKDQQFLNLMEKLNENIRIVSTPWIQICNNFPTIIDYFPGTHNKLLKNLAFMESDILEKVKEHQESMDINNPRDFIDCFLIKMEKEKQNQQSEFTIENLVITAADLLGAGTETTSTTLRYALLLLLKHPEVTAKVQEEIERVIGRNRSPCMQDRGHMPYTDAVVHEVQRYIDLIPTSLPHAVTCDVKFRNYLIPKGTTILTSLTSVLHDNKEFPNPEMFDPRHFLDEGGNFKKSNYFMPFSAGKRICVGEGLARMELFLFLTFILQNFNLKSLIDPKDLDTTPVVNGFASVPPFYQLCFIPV
# Chain of Cytochrome P450 3A4 (Homo sapiens) (P08684 whole entry, looked up): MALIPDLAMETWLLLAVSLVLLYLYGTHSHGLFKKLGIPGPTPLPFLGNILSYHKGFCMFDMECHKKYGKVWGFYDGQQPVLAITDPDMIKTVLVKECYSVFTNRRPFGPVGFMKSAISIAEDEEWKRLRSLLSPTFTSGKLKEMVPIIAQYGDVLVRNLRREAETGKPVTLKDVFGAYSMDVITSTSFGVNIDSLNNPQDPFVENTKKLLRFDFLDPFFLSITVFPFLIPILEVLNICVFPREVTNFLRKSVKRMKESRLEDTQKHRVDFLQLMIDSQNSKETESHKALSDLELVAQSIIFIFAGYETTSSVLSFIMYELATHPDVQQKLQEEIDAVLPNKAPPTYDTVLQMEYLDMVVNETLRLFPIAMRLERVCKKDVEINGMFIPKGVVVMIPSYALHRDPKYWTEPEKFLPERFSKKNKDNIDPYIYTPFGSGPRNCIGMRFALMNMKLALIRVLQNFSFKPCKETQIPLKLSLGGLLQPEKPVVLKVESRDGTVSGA
compound,measurement,setting,value
CC1=C(C(=O)O)N2C(=O)[C@@H](NC(=O)C(N)c3ccccc3)[C@H]2SC1 (stereo not given in full),Potency,[1],inactive
same,Potency,[2],inactive
same,Potency,[3],inactive
same,Potency,[4],inactive
same,Potency,[5],inactive
same,z-score,[6]; [16],1.68
same,z-score,[6]; [17],0.228
same,z-score,[6]; [18],0.731
COc1cccc(N(C)C(=S)Oc2ccc3c(c2)CCCC3)n1,Potency,[1],inactive
same,Potency,[7],18.7 µM (active)
same,Potency,[3],inactive
same,Potency,[4],29.6 µM (active)
same,z-score,[6]; [16],0.559
same,z-score,[6]; [17],0.578
same,z-score,[6]; [18],1.67
CC(C(=O)O)c1ccc2c(c1)CC(=O)c1ccccc1S2 (stereo not given),Potency,[1],inactive
same,Potency,[7],inactive
same,Potency,[3],inactive
same,Z-AUC,[8],1.18 (inactive)
same,Z-AUC,[8]; [19],0.703
same,Z-AUC,[8]; measured here: PEO4 Z-AUC,0.789
C[C@@H](NCCCc1cccc(C(F)(F)F)c1)c1cccc2ccccc12,Potency,[1],inactive
same,Potency,[2],inactive
same,Potency,[3],inactive
same,Potency,[4],inactive
same,Z-AUC,[8],0.769 (inactive)
same,Z-AUC,[8]; [19],0.263
same,Z-AUC,[8]; measured here: PEO4 Z-AUC,0.404
same,z-score,[6]; [16],1.16
same,z-score,[6]; [17],0.808
same,z-score,[6]; [18],0.348
C#CCN[C@@H]1CCc2ccccc21,Potency,[1],inactive
same,Potency,[7],9.35 µM (active)
same,Potency,[3],inactive
same,Potency,[4],inactive
same,Potency,[5],inactive
same,Z-AUC,[8],-0.484 (inactive)
same,Z-AUC,[8]; [19],-0.355
same,Z-AUC,[8]; measured here: PEO4 Z-AUC,-0.739
same,z-score,[6]; [16],0.682
same,z-score,[6]; [17],0.222
same,z-score,[6]; [18],0.635
CCN(C)C(=O)Oc1cccc([C@H](C)N(C)C)c1,Potency,[1],inactive
same,Potency,[3],inactive
same,Potency,[4],inactive
same,Potency,[5],inactive
same,z-score,[6]; [16],0.893
same,z-score,[6]; [17],0.446
same,z-score,[6]; [18],1.29
O=C(O)c1cccnc1,Potency,[1],inactive
same,Potency,[7],inactive
same,Potency,[3],inactive
same,outcome,[9],inactive
same,Potency,[10],inactive
same,Potency,[11],inactive
same,outcome,[12],inactive
same,outcome,[13],inactive
same,outcome,[14],inactive
same,outcome,[15],inactive
same,Z-AUC,[8],0.136 (inactive)
same,Z-AUC,[8]; [19],-0.782
same,Z-AUC,[8]; measured here: PEO4 Z-AUC,-0.146
same,z-score,[6]; [16],0.704
same,z-score,[6]; [17],0.528
same,z-score,[6]; [18],0.253
O=C(NCC1CN(c2ccc(N3CCOCC3=O)cc2)C(=O)O1)c1ccc(Cl)s1 (stereo not given),Potency,[1],inactive
same,Potency,[7],inactive
same,Potency,[3],inactive
same,Potency,[5],inactive
same,Z-AUC,[8],-0.884 (inactive)
same,Z-AUC,[8]; [19],-0.579
same,Z-AUC,[8]; measured here: PEO4 Z-AUC,-0.444
same,z-score,[6]; [16],0.607
same,z-score,[6]; [17],0.69
same,z-score,[6]; [18],0.507
